Laboratory results as given in PubChem BioAssay AID1159580 (chemical genetic matrix, 2015).
Values joined by “and” are separate entries in the source; they are usually repeats but may differ in a detail not shown here. Equal entries are not always repeated. About 2,000 (36%) of roughly 5,500 compounds were called active. Roughly 18% stayed inconclusive and do not appear here. No stated cut-off is given here; in the data, active means normalized growth mostly below about 0.91 (no sharp cut-off); inconclusive means no clear call, values can overlap the other calls; inactive means mostly above about 0.92. The list shows a part of the results.

Assay: chemical genetic growth profiling, strain panel (AID 1159580);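 further: tested at 20 µM; growth read once vehicle control cultures reached saturation at 30 °C; 1 = growth at the plate median or of vehicle wells; lower values mean less growth of the strain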
Details: S. cerevisiae deletion strains, growth OD

Measured: normalized growth

COC1=C[C@@H]2[C@@H]3Cc4ccc(OC)c(O)c4[C@]2(CCN3C)CC1=O
inactive: locus YAL013W, strain DEP1, hits give low values 0.985 | locus YAL021C, strain ccr4, hits give low values 1.01 | locus YAL026C, strain drs2, hits give low values 1 | locus YAL030W, strain snc1, hits give low values 1 | locus YBL061C, strain skt5, hits give low values 1.01 | locus YBR009C, strain hhf1, hits give low values 1 | locus YBR021W, strain FUR4, hits give low values 1.04 | locus YBR023C, strain chs3, hits give low values 1 | locus YBR171W, strain sec66, hits give low values 0.983 | locus YBR229C, strain ROT2, hits give low values 0.961 | locus YBR231C, strain swc5, hits give low values 0.995 | locus YBR279W, strain paf1, hits give low values 0.991 | locus YCL011C, strain gbp2, hits give low values 1 | locus YCL016C, strain dcc1, hits give low values 0.977 | locus YCL029C, strain bik1, hits give low values 0.967 | locus YCL069W, strain vba3, hits give low values 1.01 | locus YCR088W, strain abp1, hits give low values 0.987 | locus YDL005C, strain med2, hits give low values 0.997 | locus YDL035C, strain GPR1, hits give low values 1 | locus YDL040C, strain nat1, hits give low values 1 | locus YDL074C, strain BRE1, hits give low values 0.952 | locus YDL101C, strain DUN1, hits give low values 0.972 | locus YDL134C, strain PPH21, hits give low values 0.981 | locus YDL185W, strain tfp1, hits give low values 0.929 | locus YDL192W, strain arf1, hits give low values 0.987 | locus YDR001C, strain nth1, hits give low values 1 | locus YDR069C, strain doa4, hits give low values 0.979 | locus YDR101C, strain arx1, hits give low values 1 | locus YDR137W, strain rgp1, hits give low values 0.972 | locus YDR150W, strain NUM1, hits give low values 0.971 | locus YDR159W, strain sac3, hits give low values 0.967 | locus YDR162C, strain NBP2, hits give low values 0.969 | locus YDR195W, strain ref2 0.967 | locus YDR297W, strain sur2, hits give low values 1 | locus YDR318W, strain mcm21, hits give low values 0.995 | locus YDR334W, strain swr1, hits give low values 0.984 | locus YDR335W, strain msn5, hits give low values 0.986 | locus YDR388W, hits give low values 0.984 | locus YDR392W, strain spt3, hits give low values 0.988 | locus YDR502C, strain sam2, hits give low values 0.986 | locus YEL003W, strain gim4, hits give low values 1 | locus YEL037C, strain rad23, hits give low values 0.999 | locus YEL061C, strain CIN8 (second series), hits give low values 0.999 | locus YEL061C, strain CIN8, hits give low values 0.982 | locus YER015W, strain faa2, hits give low values 0.986 | locus YER016W, strain bim1, hits give low values 1 | locus YER110C, hits give low values 0.969 | locus YER111C, strain swi4, hits give low values 1.01 | locus YER155C, strain BEM2 (second series), hits give low values 1.01 | locus YER155C, strain BEM2, hits give low values 1 | locus YER167W, strain BCK2, hits give low values 1 | locus YFR010W, strain ubp6, hits give low values 1.01 | locus YGL078C, strain dbp3, hits give low values 0.971 | locus YGL086W, strain mad1, hits give low values 0.99 | locus YGL167C, strain pmr1, hits give low values 0.986 | locus YGL173C, strain kem1, hits give low values 0.99 | locus YGL227W, strain vid30, hits give low values 1 | locus YGL240W, strain doc1, hits give low values 1 | locus YGL248W, strain PDE1, hits give low values 0.972 | locus YGL253W, strain hxk2, hits give low values 1.01 | locus YGR078C, strain PAC10, hits give low values 0.965 | locus YGR135W, strain pre9, hits give low values 0.959 | locus YGR229C, strain SMI1, hits give low values 0.974 | locus YGR252W, strain gcn5, hits give low values 1 | locus YHR013C, strain ard1, hits give low values 0.962 | locus YHR027C, strain rpn1, hits give low values 0.992 | locus YHR030C, strain SLT2, hits give low values 1 and 1.03 | locus YHR079C, strain IRE1 (second series), hits give low values 0.987 | locus YHR079C, strain IRE1, hits give low values 1.03 | locus YHR094C, strain hxt1, hits give low values 0.978 | locus YHR129C, strain ARP1, hits give low values 0.996 | locus YHR142W, strain chs7, hits give low values 0.999 | locus YHR200W, strain rpn10, hits give low values 0.975 | locus YIL066C, strain RNR3, hits give low values 0.972 | locus YIL073C, strain SPO22, hits give low values 1.03 | locus YIL125W, strain kgd1, hits give low values 0.968 | locus YIR030C, strain dcg1, hits give low values 0.989 | locus YJL092W, strain hpr5, hits give low values 0.997 | locus YJL095W, strain BCK1 (second series), hits give low values 1 | locus YJL095W, strain BCK1, hits give low values 0.963 and 1.03 | locus YJL115W, strain asf1, hits give low values 1.01 | locus YJL129C, strain trk1, hits give low values 0.977 | locus YJL134W, strain LCB3, hits give low values 0.989 | locus YJL154C, strain vps35, hits give low values 0.988 | locus YJL164C, strain tpk1, hits give low values 0.997 | locus YJL166W, strain qcr8, hits give low values 1 | locus YJL168C, strain set2, hits give low values 0.982 | locus YJL187C, strain SWE1 (second series), hits give low values 0.958 | locus YJR043C, strain POL32, hits give low values 1.03 | locus YJR066W, strain TOR1, hits give low values 0.97
